The text below walks through data of ChEMBL document CHEMBL5724796, “Tm Shift (DSF) assay results for EUbOPEN Chemogenomics Library” (2024).

Residues, ends and D or L forms follow the SMILES beside them. *: point of attachment. CH2Cl = ClC*

Holding throughout (conditions): Compound concentration 20.0 uM
The target of assay [1] is Tyrosine-protein kinase ABL1 (Homo sapiens) (UniProt P00519).
The target in assay [2] is Bromodomain-containing protein 4 (Homo sapiens) (UniProt O60885).
For assay [3], the target named is Cyclin-dependent kinase 2 (Homo sapiens) (UniProt P24941).
Assay [4] concerns the target Casein kinase I isoform delta (Homo sapiens) (UniProt P48730).
The target of assay [5] is Glycogen synthase kinase-3 beta (Homo sapiens) (UniProt P49841).
Chain of Glycogen synthase kinase-3 beta (Homo sapiens) (P49841 whole entry, looked up): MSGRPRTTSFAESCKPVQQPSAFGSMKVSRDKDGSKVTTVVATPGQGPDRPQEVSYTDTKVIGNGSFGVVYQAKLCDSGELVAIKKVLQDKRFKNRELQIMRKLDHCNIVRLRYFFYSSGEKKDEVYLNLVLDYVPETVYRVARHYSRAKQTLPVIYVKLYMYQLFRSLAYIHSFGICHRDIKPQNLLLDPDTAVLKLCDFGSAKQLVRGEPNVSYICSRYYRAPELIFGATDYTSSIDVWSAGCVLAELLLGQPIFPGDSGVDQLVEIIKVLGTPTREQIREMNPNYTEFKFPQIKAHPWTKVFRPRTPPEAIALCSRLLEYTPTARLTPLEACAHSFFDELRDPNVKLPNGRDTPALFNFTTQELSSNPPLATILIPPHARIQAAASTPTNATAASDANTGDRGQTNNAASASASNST
Assay [6] addresses Mitogen-activated protein kinase 1 (Homo sapiens) (UniProt P28482).
Assay [7] addresses T1, Aurora kinase A (Homo sapiens) (UniProt O14965).
T1 sequence (whole entry): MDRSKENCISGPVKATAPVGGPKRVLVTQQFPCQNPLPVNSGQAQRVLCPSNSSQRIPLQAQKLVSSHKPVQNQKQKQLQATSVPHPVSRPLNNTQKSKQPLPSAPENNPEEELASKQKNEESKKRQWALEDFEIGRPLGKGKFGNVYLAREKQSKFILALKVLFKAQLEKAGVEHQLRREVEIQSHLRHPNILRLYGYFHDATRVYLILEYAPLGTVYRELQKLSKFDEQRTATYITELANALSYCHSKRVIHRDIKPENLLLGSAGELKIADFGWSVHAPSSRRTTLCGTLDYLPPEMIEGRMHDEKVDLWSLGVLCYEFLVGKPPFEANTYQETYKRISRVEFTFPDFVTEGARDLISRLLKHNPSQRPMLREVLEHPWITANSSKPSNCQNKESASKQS

The target in assay [8] is T2, Transcription intermediary factor 1-alpha (Homo sapiens) (UniProt O15164).
T2 sequence (whole entry): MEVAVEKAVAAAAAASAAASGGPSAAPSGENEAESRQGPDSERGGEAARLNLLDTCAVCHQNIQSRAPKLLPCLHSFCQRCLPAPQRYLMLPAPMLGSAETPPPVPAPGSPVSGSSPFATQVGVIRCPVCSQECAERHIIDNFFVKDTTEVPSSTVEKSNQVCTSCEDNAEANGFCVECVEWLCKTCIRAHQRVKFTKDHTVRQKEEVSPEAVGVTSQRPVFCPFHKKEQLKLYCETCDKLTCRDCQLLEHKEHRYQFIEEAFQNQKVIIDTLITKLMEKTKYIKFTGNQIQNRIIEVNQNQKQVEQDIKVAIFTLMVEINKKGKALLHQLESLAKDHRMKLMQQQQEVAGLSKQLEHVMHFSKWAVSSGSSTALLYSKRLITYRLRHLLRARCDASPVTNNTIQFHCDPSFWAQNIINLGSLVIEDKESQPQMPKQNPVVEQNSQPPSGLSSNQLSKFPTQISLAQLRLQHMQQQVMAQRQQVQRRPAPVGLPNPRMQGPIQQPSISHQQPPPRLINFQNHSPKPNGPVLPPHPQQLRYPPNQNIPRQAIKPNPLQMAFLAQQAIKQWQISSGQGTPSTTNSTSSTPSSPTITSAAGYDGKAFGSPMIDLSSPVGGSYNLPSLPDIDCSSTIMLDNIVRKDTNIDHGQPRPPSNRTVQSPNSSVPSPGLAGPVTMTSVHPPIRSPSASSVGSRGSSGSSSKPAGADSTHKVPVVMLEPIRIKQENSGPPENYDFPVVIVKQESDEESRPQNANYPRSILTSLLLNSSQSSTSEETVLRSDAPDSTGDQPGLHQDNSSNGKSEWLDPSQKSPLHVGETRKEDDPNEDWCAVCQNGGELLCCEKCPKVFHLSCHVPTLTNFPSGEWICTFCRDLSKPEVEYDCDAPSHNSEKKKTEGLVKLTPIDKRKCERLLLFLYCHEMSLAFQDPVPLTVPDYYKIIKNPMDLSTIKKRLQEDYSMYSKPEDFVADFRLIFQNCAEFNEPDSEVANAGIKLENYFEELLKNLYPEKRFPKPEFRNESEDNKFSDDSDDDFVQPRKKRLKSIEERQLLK

Chain of Mitogen-activated protein kinase 1 (Homo sapiens) (P28482 whole entry): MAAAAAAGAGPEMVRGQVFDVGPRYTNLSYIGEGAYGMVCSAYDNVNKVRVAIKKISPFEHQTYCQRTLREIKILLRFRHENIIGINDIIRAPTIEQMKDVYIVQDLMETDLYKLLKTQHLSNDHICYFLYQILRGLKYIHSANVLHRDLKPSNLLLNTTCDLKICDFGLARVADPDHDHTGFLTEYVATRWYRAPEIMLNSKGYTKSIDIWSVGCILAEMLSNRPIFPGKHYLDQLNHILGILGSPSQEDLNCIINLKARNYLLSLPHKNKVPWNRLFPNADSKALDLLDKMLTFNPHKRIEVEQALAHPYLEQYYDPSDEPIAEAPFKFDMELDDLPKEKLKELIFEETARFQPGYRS
Chain of Tyrosine-protein kinase ABL1 (Homo sapiens) (P00519 whole entry): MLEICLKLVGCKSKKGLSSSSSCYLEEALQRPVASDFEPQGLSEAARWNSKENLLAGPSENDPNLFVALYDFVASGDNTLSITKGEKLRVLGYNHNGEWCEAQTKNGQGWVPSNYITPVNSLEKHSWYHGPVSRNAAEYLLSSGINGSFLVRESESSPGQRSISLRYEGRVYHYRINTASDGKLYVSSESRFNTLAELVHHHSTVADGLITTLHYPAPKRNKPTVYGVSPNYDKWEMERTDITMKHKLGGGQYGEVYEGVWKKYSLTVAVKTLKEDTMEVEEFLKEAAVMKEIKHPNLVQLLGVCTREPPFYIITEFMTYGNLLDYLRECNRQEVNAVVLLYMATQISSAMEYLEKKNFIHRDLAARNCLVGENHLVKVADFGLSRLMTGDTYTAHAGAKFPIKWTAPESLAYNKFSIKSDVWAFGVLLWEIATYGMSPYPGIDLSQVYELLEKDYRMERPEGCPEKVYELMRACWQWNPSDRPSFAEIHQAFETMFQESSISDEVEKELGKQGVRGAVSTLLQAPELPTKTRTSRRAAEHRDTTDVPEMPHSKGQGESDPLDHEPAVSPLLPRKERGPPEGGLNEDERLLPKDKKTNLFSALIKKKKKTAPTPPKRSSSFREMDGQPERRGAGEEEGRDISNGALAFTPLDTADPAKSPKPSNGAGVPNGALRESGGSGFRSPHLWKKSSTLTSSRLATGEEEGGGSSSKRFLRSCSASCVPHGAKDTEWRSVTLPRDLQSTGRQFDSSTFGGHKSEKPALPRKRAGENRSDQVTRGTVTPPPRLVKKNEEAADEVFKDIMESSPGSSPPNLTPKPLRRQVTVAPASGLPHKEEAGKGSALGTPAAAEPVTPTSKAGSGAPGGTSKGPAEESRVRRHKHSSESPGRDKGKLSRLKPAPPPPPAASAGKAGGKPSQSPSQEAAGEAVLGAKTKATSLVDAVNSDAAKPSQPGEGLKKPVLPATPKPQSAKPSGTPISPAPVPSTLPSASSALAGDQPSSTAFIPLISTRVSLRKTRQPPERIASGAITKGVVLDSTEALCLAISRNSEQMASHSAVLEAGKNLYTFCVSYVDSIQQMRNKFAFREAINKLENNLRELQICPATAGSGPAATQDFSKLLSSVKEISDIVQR
Chain of Casein kinase I isoform delta (Homo sapiens) (P48730 whole entry, looked up, canonical isoform): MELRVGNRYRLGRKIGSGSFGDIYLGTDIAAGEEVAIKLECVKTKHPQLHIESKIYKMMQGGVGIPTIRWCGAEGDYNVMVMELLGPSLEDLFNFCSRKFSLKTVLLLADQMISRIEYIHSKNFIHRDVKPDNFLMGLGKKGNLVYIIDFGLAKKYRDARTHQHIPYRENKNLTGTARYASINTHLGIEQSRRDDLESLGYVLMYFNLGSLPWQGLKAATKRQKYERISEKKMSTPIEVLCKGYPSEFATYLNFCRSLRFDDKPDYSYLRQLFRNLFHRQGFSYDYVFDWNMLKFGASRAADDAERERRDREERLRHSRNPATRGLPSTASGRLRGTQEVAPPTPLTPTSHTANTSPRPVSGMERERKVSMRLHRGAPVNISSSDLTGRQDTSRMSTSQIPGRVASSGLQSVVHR

`CCCCCCCCCCCCC/C=C/[C@@H](O)[C@H](CO)NC(=O)CBr`: the ΔTm in assay [1] is 0.2 °C; in assay [2], -6.16 °C; in assay [3], -4.16 °C; in assay [4] it was -9.74 °C; in assay [5], -9.26 °C; in assay [6], 0.47 °C. Moreover, the values for the shift in melting temperature (ΔTm) in assay [7] and in assay [8] were -14.4 °C and -2.18 °C, respectively.
For `CCC1CCCCN1C(=O)n1ncc(C(O)(c2ccccc2)c2ccccc2)n1` (stereo not drawn), the thermal shift (ΔTm) in assay [1] was -3.62 °C; in assay [2], -3.03 °C; in assay [3], -0.45 °C; in assay [4], 0.07 °C; in assay [5], -6.94 °C; in assay [6], 0.16 °C. Also, the ΔTm is -2.31 °C in assay [7] and -1 °C in assay [8].
For the compound `CCCC[C@]1(CC)CS(=O)(=O)c2cc(CNC(CC(=O)O)CC(=O)O)c(OC)cc2[C@@H](c2ccccc2)N1`, the shift in melting temperature (ΔTm) in assay [1] is 0.44 °C; in assay [2], 0.52 °C; in assay [3], -0.44 °C; in assay [4] it was -0.45 °C; in assay [5], -0.88 °C; in assay [6], 0.14 °C. The ΔTm in assay [7] is -1.84 °C; in assay [8], 0.38 °C.
Regarding `CC(=O)O[C@]1(C(C)=O)CC[C@H]2[C@@H]3C=C(Cl)C4=CC(=O)[C@@H]5C[C@@H]5[C@]4(C)[C@H]3CC[C@@]21C`, the ΔTm is 0.36 °C in assay [1]; -1.71 °C in assay [2]; 0.15 °C in assay [3]; 0.16 °C in assay [4]; -0.72 °C in assay [5]; -0.22 °C in assay [6]. Moreover, the ΔTm in assay [7] is -1.49 °C; in assay [8], -1.08 °C.
On to `COC(=O)C1=C(C(=O)OC)[C@@]2([C@@H](Cc3ccc(C)cc3)Nc3ccccc3)C=C[C@@H]1O2`, for which the thermal shift (ΔTm) in assay [1] is 0.44 °C; in assay [2], -0.64 °C; in assay [3], 0.54 °C; in assay [4], -0.66 °C; in assay [5] it was -1.68 °C; in assay [6] it was -0.27 °C. The shift in melting temperature (ΔTm) in assay [7] was -2.34 °C; in assay [8] it was 1.28 °C.
As for `COC[C@@H]1CCCN1S(=O)(=O)c1ccc2c(c1)C(=O)C(=O)N2`, the ΔTm was 0.35 °C in assay [1]; -1.47 °C in assay [2]; -0.41 °C in assay [3]; 0.01 °C in assay [4]; -0.2 °C in assay [5]; -0.37 °C in assay [6]. Also, the figures for the ΔTm in assay [7] and in assay [8] were -0.97 °C and -0.89 °C, respectively.
On to `FC(F)(F)Cn1cc(-c2ccncc2)c(-c2ccc(OCc3ccc4ccccc4n3)cc2)n1`, for which the shift in melting temperature (ΔTm) is 1.54 °C in assay [1]; -3.29 °C in assay [2]; 0.14 °C in assay [3]; 1.23 °C in assay [4]; -1.19 °C in assay [5]; 0.65 °C in assay [6]. Also, the shift in melting temperature (ΔTm) in assay [7] is 0.56 °C; in assay [8], -0.98 °C.
On to `Cc1cc(C)c(-c2[nH]nc(C)c2C)cc1C(=O)N1CC(c2ccc(C#N)cc2)C1`, for which the ΔTm in assay [1] was 1.06 °C; in assay [2], -3.66 °C; in assay [3], -0.16 °C; in assay [4] it was -0.21 °C; in assay [5], -0.42 °C; in assay [6] it was 0.26 °C. For the same compound, the shift in melting temperature (ΔTm) in assay [7] was -2.18 °C; in assay [8] it was -0.05 °C.
With `CCCOc1ccc(NC(=O)CN2CCN(C)CC2)cc1-c1nc(CC)c(CC)c(=O)[nH]1`, the ΔTm is 0.61 °C in assay [1]; -1.93 °C in assay [2]; 0.23 °C in assay [3]; -0.21 °C in assay [4]; -0.28 °C in assay [5]; 0.66 °C in assay [6]. For the same compound, the ΔTm in assay [7] is -2.39 °C; in assay [8], -1 °C.
As to `O=C(Nc1ccccc1C(=O)O)c1cc(S(=O)(=O)c2ccccc2)ccc1Cl`, the ΔTm was 0.57 °C in assay [1]; -2.4 °C in assay [2]; 0.28 °C in assay [3]; -0.33 °C in assay [4]; 0.26 °C in assay [5]; 0.08 °C in assay [6]. Moreover, the ΔTm in assay [7] was -2.26 °C; in assay [8] it was 1.1 °C.
For `CC(=O)N[C@@H](CC(C)C)C(=O)N[C@@H](CCC(=O)O)C(=O)N[C@@H](Cc1cnc[nH]1)C(=O)N[C@@H](CC(=O)O)C(=O)CCl` (Ac-LEHD-CH2Cl), the thermal shift (ΔTm) was 0.46 °C in assay [1]; -2.67 °C in assay [2]; -0.58 °C in assay [3]; 0.2 °C in assay [4]; 0.91 °C in assay [5]; 0.29 °C in assay [6]. In addition, the thermal shift (ΔTm) was -1.15 °C in assay [7] and -1.2 °C in assay [8].
As to `Cc1cc(C)nc(SCC(=O)Nc2ncc(Cc3cccc4ccccc34)s2)n1`, the ΔTm in assay [1] is 1.25 °C; in assay [2], -0.67 °C; in assay [3], 0.38 °C; in assay [4] it was 5.19 °C; in assay [5] it was -0.21 °C; in assay [6], -4.06 °C. For the same compound, the shift in melting temperature (ΔTm) in assay [7] was -1.18 °C; in assay [8], 5.54 °C.
`C=CCn1c(N[C@@H]2C[C@H](c3ccc(OCc4ccccc4)cc3)CN(C)C2)nc2cc[nH]c2c1=O`: the ΔTm in assay [1] was 0.69 °C; in assay [2] it was 0.73 °C; in assay [3], -0.03 °C; in assay [4], -0.36 °C; in assay [5], -0.88 °C; in assay [6], 0.13 °C. Moreover, the ΔTm in assay [7] was -1.6 °C; in assay [8], 0.04 °C.
For the compound `Nc1ncnc2c1nc(NCc1ccc(-c3ccccc3)cc1)n2[C@@H]1O[C@H](CO)[C@@H](O)[C@H]1O`, the shift in melting temperature (ΔTm) was 1.36 °C in assay [1]; -3.1 °C in assay [2]; 0.21 °C in assay [3]; -0.22 °C in assay [4]; -0.69 °C in assay [5]; 0.28 °C in assay [6]. The thermal shift (ΔTm) in assay [7] is -1.41 °C; in assay [8], -0.53 °C.
`Nc1nc(NC2CC2)cc(-c2cccc(Cl)c2Cl)n1`: the thermal shift (ΔTm) is 0.77 °C in assay [1]; -2.44 °C in assay [2]; 0.2 °C in assay [3]; -0.46 °C in assay [4]; 0.36 °C in assay [5]; 0.25 °C in assay [6]. Moreover, the shift in melting temperature (ΔTm) is -1.81 °C in assay [7] and 0.87 °C in assay [8].
Regarding `COc1cccc(OC)c1S(=O)(=O)Nc1noc2cc(Cn3cccn3)cc(OC)c12`, the shift in melting temperature (ΔTm) in assay [1] was 0.73 °C; in assay [2] it was -2.01 °C; in assay [3], 0.06 °C; in assay [4], -0.03 °C; in assay [5] it was -1.16 °C; in assay [6], 0.02 °C. The thermal shift (ΔTm) in assay [7] is -0.5 °C; in assay [8] it was -1.5 °C.

One may read the ΔTm as the shift of the melting midpoint relative to a reference.
